Bioassay records (PubChem)
Tau FP inhib: blocks human tau fibril formation measured by polarization; P10636; K18 P301L tau heparin fibrillization, Alexa594 FP, 6 h; Potency, µM (highest dose often 57.7 µM), inactives show at the top dose activity, negative = inhibition, most hits filed as inhibitors; 280,000 compounds, 0.39% hits; AID 1468; further: nearly all actives have a fitted effect of over 55% in size
Target sequence (P10636 561-689 P618L limits assumed): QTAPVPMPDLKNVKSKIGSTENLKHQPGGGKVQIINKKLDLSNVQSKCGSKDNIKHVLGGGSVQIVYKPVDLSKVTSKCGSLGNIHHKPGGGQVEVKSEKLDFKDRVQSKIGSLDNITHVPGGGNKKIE
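Recombinant K18 P301L […], labeled with Alexa 594 at 0.24 uM over 15 uM unlabeled; heparin inducer 20 uM final; 37 C, 6 hr; FP endpoint.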
Tau fluor cs: counter-screen for tau fibril formation inhibitors | tau K18 P301L Alexa594 fluorescence, heparin fibrillization | Potency, µM (titrated, usually from 57.7 µM), without a hit: top-dose activity change, negative = decrease | 280,000 compounds, 0.93% hits | AID 1463; further: nearly all actives have a fitted effect of over 55% in size
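Human tau K18 P301L (15 uM unlabeled, 0.24 uM Alexa 594-labeled) in 100 mM sodium acetate pH 7 with 20 uM heparin, 6 hr at 37 C. ThT 30 uM added, 1 hr ambient; Alexa 594 FP and total fluorescence read at 555/632 nm.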
TRb SRC2 PPI: disrupts binding of human TR beta to SRC2; P10828; TRbeta-SRC2 peptide binding, fluorescence polarization; receptor liganded with 1 µM T3; Potency, µM (series often up to 106 µM), for the others: at the highest dose activity change, negative = inhibition, hits mostly inhibitors; 280,000 compounds, 0.065% hits;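 further: plate controls were bound peptide for no effect and peptide without receptor for full effect; nearly all actives have a fitted effect of over 50% in size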
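Human TRb LBD (0.6 uM) plus Texas Red-labeled SRC2 peptide (20 nM), 1uM T3, 5% DMSO, 5 hr at ambient temperature. Decreased polarization (555/632 nm) flags inhibition; data normalized to free and bound peptide controls.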
Tau ThT inhib: inhibitors of human tau fibril formation, thioflavin T binding; P10636; 270,000 compounds, 2.1% hits; AID 1460; Potency, µM (titrated, usually from 57.4 µM), without a hit: top-dose activity, negative = inhibition, usual class: inhibitors; recombinant tau K18 P301L (four-repeat tau fragment), heparin-induced fibrillization, ThT fluorescence; further: nearly all actives have a fitted effect of over 55% in size
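Heparin-induced fibrillization of the P301L-mutant K18 repeat-domain fragment of human tau was followed by ThT binding in quantitative high-throughput format.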
TR SRC2 fluor cs: Texas Red fluorescence interference in TRb-SRC2 counter-screen; TRb/SRC2 Texas Red total fluorescence interference; Potency, µM (top dose mostly 106 µM), for inactives: at the highest dose fluorescence change, negative = quenching; 280,000 compounds, 0.29% hits; AID 1479; active means well fitted curve in either direction with a large enough effect; inconclusive means small, poorly fitted or top-dose-only effect
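Flags fluorescent or light-absorbing compounds by total fluorescence, S + 2P, at 555 nm excitation and 632 nm emission. Mixture: 20 nM Texas Red SRC2 peptide, 0.6 uM human TRb LBD, 1 uM T3, 5% DMSO; compound exposure 5 h at ambient temperature.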
* hit, by the source's call; u = inconclusive; x = not tested or not shown; [ ] = remark or other dose. An excerpt weighted towards active compounds, which were near 3% of everything screened. Unless noted, the call rests on the fitted dose curve; in most records, active means well fitted curve in the direction sought with a large enough effect; inconclusive means small, poorly fitted or top-dose-only effect, or another doubt; inactive means no such curve, though single readings can be large; an effect the other way counts as inactive or inconclusive. Unless noted, on the % scale 0 is the no-effect control and ±100 the full control effect; potency means the concentration at half of the fitted maximal effect.

SMILES	Tau FP inhib	Tau fluor cs	TRb SRC2 PPI	Tau ThT inhib	TR SRC2 fluor cs
COC(=O)c1cccc(NC(=O)Nc2ccc(Cl)c(Cl)c2)c1	13µM*	u	4%	u	-1%
Cn1c(=O)c(Oc2ccc(F)cc2)c(O)c2ccccc21	5%	4%	1%	-3%	0%
COCCN1C(=O)N[C@@H](c2cccc(C(F)(F)F)c2)C(C(C)=O)=C1C	u	-24%	2%	-14%	1%
CC(C)=CCC/C(C)=C/CO/N=C1/C[C@@H](O)[C@@H](O)[C@@H]2[C@@H]3C(=O)N(C4CCCCC4)C(=O)[C@H]3CC[C@H]12	4%[11.6 µM]	-3%[11.6 µM]	-2%[11.2 µM]	-4%[11.5 µM]	-4%[11.2 µM]
NC(=O)NC(=O)COC(=O)c1ccc(Cl)c(S(=O)(=O)N(Cc2ccccc2)c2ccc(Cl)cc2)c1	11µM*	u	-2%	-7%	3%
Cn1c(N=Nc2ccc(N3CCOCC3)cc2)[n+](C)c2ccccc21	14µM*	4µM*[quencher]	-7%	1µM*	-2%
CCOc1ccc2nc(N=NC3=C(O)CC(C)(C)CC3=O)sc2c1	-8%	-23%	-11%	14µM*	-4%
CC1=NC(=O)C(N=Nc2ccccc2)N1c1ccccc1 (stereo unspecified)	u	-12%	-14%	u	3%
Cc1ccccc1NC(=O)Nc1ccc2nc(N3CCN(C)CC3)cc(C)c2c1	u	14µM*[quencher]	-2%	u	-3%
C=C(C)COc1ccc(-c2n[nH]c(C)c2-c2ccc(Br)cc2)c(O)c1	u	-6%	-4%	6%	2%
COc1ccc2c(c1)c1c(c(=O)n(-c3cccc(Cl)c3)c(=O)n1CC(=O)NCC1CCCO1)n2C (stereo unspecified)	1%	6%	-1%	13%	-3%
CCC(=O)OCCCNc1nc(-c2ccc(Cl)cc2)nc2ccccc12	u	u	11%	-2%	-4%
COc1ccccc1OC(C)C(=O)Nc1cccc(-c2nc3ccccc3o2)c1 (stereo unspecified)	-1%	u	7%	-19%	2%
Cc1[nH]c2ccccc2c1/C=N/Nc1ccc(F)cc1F	5%	u	6%	13µM*	-10%
Cc1ccccc1OCCNc1cc(N2CCN(CCO)CC2)ccc1[N+](=O)[O-]	-2%	u	-8%	13µM*	-4%
COC(=O)c1ccc(NC(=O)c2c(NCc3cccc(F)c3)sc3c2CCCC3)cc1	-6%	u	1%	u	-6%
O=C(N/N=C/c1ccc(O)c([N+](=O)[O-])c1)C1CC1(c1ccccc1)c1ccccc1 (stereo unspecified)	7%	u	-10%	14µM*	-4%
O=[N+]([O-])c1cc(C(F)(F)F)ccc1NCCc1c[nH]c2ccc(O)cc12	0%	28µM*[quencher]	-4%	18µM*	-1%
N#C/C(=C\C1=C(N2CCOCC2)C(=C\c2ccc(Cl)cc2)/CC1)C(=O)Nc1ccccc1F	u	18%	40µM*	u	50µM*[fluorescent]
Cc1ccccc1NC(NC(=O)OCCn1c([N+](=O)[O-])cnc1C)C(Cl)(Cl)Cl (stereo unspecified)	8%	-8%	-26%[53 µM]	-1%	7.1µM*[quencher]
COc1cccc(NC(=O)C2CCN(c3nc4ccccc4nc3C(F)(F)F)CC2)c1	u	u	9%	-2%	0%
CN(C)c1ccc(-c2nc(NCc3cccnc3)c3ccccc3n2)cc1	-10%	18µM*[quencher]	3%	14µM*	-3%
COc1ccc(C(=O)O)c(O)c1OC	u	-19%	1%	-8%	0%
COc1cc(/C=N\NC(=O)c2ccc(C)nc2)ccc1OC(=O)c1ccc2c(c1)OCO2	25µM*	-26%	-6%	-4%	0%
CC(/C=C1\SC(=S)N(CC(=O)O)C1=O)=C\c1ccccc1	-8%	-23%	14%	7.9µM*	-4%
CCC(C)C(N)C(=O)NC(CC(N)=O)C(=O)NC(CC(C)C)C(=O)NC(CCCCN)C(=O)NC(C)C(=O)NC(CC(C)C)C(=O)NC(C)C(=O)NC(C)C(=O)NC(CC(C)C)C(=O)NC(C)C(=O)NC(CCCCN)C(=O)NC(CCCCN)C(=O)NC(C(=O)NC(CC(C)C)C(N)=O)C(C)CC (stereo unspecified)	x	x	-10%	x	1%
Cc1cc(SCC(=O)N/N=C/c2ccc(O)c(O)c2O)c(C)cc1Br	13µM*	14µM*[quencher]	-3%	7.9µM*	-6%
COc1ccc(OC)c(-c2csc(NC(=O)CSc3ccc(Br)cc3)n2)c1	u	u	0%	-6%	-1%
